Laboratory results from PubChem BioAssay (NCATS).
Inconclusive results are not listed. Unmarked numbers belong to inactive results. Active and inactive are the calls of the source. Calls come from the whole dose curve; as a rule, active = well fitted activation curve with a large enough effect; inconclusive = small, poorly fitted or top-dose-only effect; inactive = no such curve, though single readings can be large or run the other way.

molecular target: Rap guanine nucleotide exchange factor 3 (Homo sapiens) (UniProt O95398); test: Confirmatory qHTS for agonist of cAMP-regulated guanine nucleotide exchange factor 3 (EPAC1) (AID 1645881); settings: EPAC1 Rap1B BODIPY-GDP exchange fluorescence; series mostly up to 154 µM; activation: at the top concentration; note: nearly all actives have a fitted effect of over 75% in size;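 for activation: EPAC1 catalysed release of BODIPY-GDP from Rap1B seen as fluorescence loss; 100% = effect of cAMP agonist control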
Potency is the fitted concentration of half-maximal effect.

Sequence of Rap guanine nucleotide exchange factor 3 (Homo sapiens) (O95398 whole entry, looked up): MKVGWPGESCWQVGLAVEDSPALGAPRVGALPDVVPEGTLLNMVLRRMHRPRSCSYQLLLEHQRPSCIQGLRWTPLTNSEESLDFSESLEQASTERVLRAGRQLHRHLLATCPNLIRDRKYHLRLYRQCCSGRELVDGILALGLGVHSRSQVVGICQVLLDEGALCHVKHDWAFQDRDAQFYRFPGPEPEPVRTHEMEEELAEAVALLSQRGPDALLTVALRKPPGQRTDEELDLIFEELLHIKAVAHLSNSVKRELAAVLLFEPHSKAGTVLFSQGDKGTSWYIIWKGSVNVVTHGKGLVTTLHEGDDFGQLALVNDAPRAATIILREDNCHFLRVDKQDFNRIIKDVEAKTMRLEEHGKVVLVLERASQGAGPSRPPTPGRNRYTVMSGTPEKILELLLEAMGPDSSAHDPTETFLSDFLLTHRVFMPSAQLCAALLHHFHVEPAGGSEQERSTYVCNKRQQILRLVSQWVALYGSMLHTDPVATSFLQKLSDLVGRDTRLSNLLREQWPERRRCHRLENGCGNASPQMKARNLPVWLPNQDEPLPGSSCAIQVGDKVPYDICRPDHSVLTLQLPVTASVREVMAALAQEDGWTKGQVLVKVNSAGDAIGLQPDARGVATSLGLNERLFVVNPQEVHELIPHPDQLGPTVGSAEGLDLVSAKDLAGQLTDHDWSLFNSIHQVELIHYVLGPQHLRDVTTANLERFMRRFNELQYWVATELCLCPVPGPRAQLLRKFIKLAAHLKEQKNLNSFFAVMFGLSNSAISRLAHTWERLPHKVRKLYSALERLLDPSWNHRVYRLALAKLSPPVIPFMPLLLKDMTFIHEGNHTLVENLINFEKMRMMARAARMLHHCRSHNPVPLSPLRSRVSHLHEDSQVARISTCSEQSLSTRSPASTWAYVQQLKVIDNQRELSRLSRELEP

| SMILES | activation [%] | Potency |
| --- | --- | --- |
| COc1cc2c(cc1OC)C1C(=O)c3ccc4c(c3OC1CO2)C=CC(C)(C)O4 (centres undefined) | 2.22 | – |
| COc1ccc2[nH]cc(CCNc3ncnc4ccc(-c5ccccc5OC)cc34)c2c1 | 10.4 | – |
| Cc1cc(C)c2nc(N3C(=O)C(O)=C(C(=O)c4ccco4)C3c3ccc(O)cc3)sc2c1 (centres undefined) | -37.1 | – |
| COC(=O)[C@@]1(C)CCC[C@@]2(C)c3ccc(O)c(C(C)C)c3CCC21 (some centres undefined) | 6.28 | – |
| COc1cccc(-c2cncnc2NCc2ccccc2OC)c1 | 2.6 | – |
| CCOC(=O)C(C)Sc1ncnc2c1nnn2-c1ccc(F)cc1 (centres undefined) | 9.28 | – |
| Oc1ccc2ccc3cccc[n+]3c2c1 | – | 112 µM (active) |
| O=C1c2cccc3c(O)ccc(c23)C(=O)N1Cc1ccco1 | – | 100 µM (active) |
| O=C(Nc1sc2c(c1C(=O)O)CCC2)c1ccccc1F | 1.31 | – |
| CCOC(=O)C1(O)Oc2cc(OC)cc(OC)c2C(=O)C1c1ccccc1 (centres undefined) | 8.05 | – |
| COc1cccc(Cn2c(=O)c(CCc3ccccc3)nc3cnc(N4CCN(C)CC4)nc32)c1 | 12.7 | – |
| CC(C)=CCc1c(O)cc(O)c2c1O[C@H](c1ccccc1)CC2=O | -3.17 | – |
| Nc1ccc2cc3[nH]c4cc(N)ccc4c3nc2c1 | – | 100 µM (active) |
| O=c1cnc2cnc(OCc3ccccc3)nc2n1CCc1ccccc1 | -0.49 | – |
| CN1CCN(c2ncc3nc(-c4cccs4)c(=O)n(CCc4ccccc4)c3n2)CC1 | -30.2 | – |
| Cc1nc(Nc2ccc(S(=O)(=O)N3CCCCC3C)cc2)c2nnn(Cc3ccccc3)c2n1 (centres undefined) | 4.98 | – |
| COc1ccc(-c2nc(C)ncc2-c2ccc(Cl)cc2)c(O)c1 | 27.2 | – |
| O=c1cnc2cnc(Oc3ccccc3)nc2n1Cc1cccs1 | 11 | – |
| O=C(c1cnccn1)N1CCC[C@@]2(CCN(c3cccc(-c4ccccc4)c3)C2)C1 | 3.89 | – |
| CC1=NOC(=O)/C1=C\c1ccc(-c2ccc(Br)cc2)o1 | -7.7 | – |

| SMILES | activation [%] | Potency |
| --- | --- | --- |
| O=C1c2cccc3c(O)ccc(c23)C(=O)N1Cc1ccccc1 | – | 89.1 µM (active) |
| C=C1CCC(O)C/C1=C\C=C1/CCCC2(C)C1CCC2C(C)CCCC(C)C (centres undefined) | -26.8 | – |
| Nc1ccc(-c2c3ccc(=O)cc-3oc3cc(O)ccc23)cc1C(=O)O | – | 50.1 µM (active) |
| COc1ccc(CNc2nc(-c3cccnc3)nc3ccccc23)c(OC)c1 | -3.93 | – |
| O=C(/C=C/c1ccco1)NCC1OCCc2ccccc21 (centres undefined) | -6.59 | – |
| O=C(c1ccco1)N1CCC2(CC1)CN(c1cccc(-c3ccccc3)c1)C2 | 8.13 | – |
| CN(C)c1ncc2nc(CCc3ccccc3)c(=O)n(Cc3cccs3)c2n1 | 9.07 | – |
| CN1CCN(c2ncc3nc(CCc4ccccc4)c(=O)n(Cc4cccs4)c3n2)CC1 | 12.1 | – |
| CC(=O)Nc1ccc(N2C(=O)c3cccc4c(O)ccc(c34)C2=O)cc1 | – | 79.4 µM (active) |
| CCOc1ccc(-n2c(SCC(=O)Nc3ccc(F)cc3)nc3c([nH]c4ccccc43)c2=O)cc1 | -0.12 | – |
| CC1(C)C(OC(=O)CCC(=O)O)CC[C@]2(C)C1CC[C@@]1(C)C2C(=O)C=C2[C@@H]3C[C@@](C)(C(=O)O)CC[C@]3(C)CCC21C (some centres undefined) | -1.38 | – |
| CCOC(=O)c1cnc2ccc(OC)cc2c1Nc1ccc(N2CCN(C)CC2)cc1 | -0.719 | – |
| C=C1CCC(O)C/C1=C\C=C1/CCCC2(C)C1CCC2C(C)/C=C/C(C)C(C)C (centres undefined) | -2.69 | – |
| CCN1C(=O)c2cccc3c(N)ccc(c23)C1=O | – | 100 µM (active) |
| COc1ccc(Oc2ncc3nc(CCc4ccccc4)c(=O)n(CCC#N)c3n2)cc1 | 0.59 | – |
| CCNc1ccc2noc3c2c1C(=O)c1ccccc1-3 | – | 100 µM (active) |
| COc1ccc2c(=O)c(OC)c(-c3ccccc3)oc2c1 | -0.181 | – |
| CN1CCN(c2ncc3nc(-c4cn(C)c5ccccc45)c(=O)n(CCC#N)c3n2)CC1 | -11.6 | – |
| COc1ccc(C(C(=O)NC(C)(C)C)n2c(=O)c(-c3cc4ccccc4[nH]3)nc3ccccc32)cc1 (centres undefined) | 10.5 | – |
